From PubChem BioAssay AID1619 (SRMLSC, 2009)
About 830 (0.38%) of roughly 220,000 compounds were called active.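 How the source made its calls: active means compound inhibiting the enzyme by more than half at any dose during confirmatory dose-response retesting; inconclusive means strong single-dose inhibitors picked by rank but not retested; inactive means the rest.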 Not all results are given here. Entries with a potency or affinity are not part of this list.

Each molecule was assayed against Leucine aminopeptidase (Plasmodium falciparum (isolate 3D7)) (UniProt Q8IL11) (assay: P. falciparum M17LAP inhibitors, primary screen, biochemical, fluorogenic H-Leu-NHMec substrate, 1536-well (AID 1619;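 further: plate controls were full reaction with DMSO carrier for no effect and no enzyme background for full effect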)). Details: recombinant M17LAP, H-Leu-NHMec fluorogenic kinetic assay; at 30 µM; active compounds read high.
Sequence of Leucine aminopeptidase (Plasmodium falciparum (isolate 3D7)) (Q8IL11 whole entry, looked up): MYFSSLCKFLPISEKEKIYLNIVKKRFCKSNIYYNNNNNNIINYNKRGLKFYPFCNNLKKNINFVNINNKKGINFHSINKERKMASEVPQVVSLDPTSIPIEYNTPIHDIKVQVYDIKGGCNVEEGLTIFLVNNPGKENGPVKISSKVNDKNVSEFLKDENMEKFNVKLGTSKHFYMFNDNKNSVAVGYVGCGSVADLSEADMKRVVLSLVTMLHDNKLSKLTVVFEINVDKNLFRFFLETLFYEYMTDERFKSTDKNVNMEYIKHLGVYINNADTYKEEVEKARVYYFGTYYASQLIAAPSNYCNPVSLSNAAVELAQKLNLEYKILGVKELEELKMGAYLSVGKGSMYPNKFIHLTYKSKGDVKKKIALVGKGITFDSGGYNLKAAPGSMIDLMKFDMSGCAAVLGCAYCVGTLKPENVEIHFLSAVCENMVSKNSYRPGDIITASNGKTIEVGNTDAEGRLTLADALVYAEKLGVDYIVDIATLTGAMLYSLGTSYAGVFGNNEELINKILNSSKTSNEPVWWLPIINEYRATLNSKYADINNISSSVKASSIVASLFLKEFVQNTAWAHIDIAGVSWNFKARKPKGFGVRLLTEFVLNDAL

inhibition, inactive:
CC(SC(=S)N1CCCC1)C(=O)O (stereo unspecified) -0.65%
O=C(OCCN1CCOCC1)C(c1ccccc1)c1ccccc1 -9.47%
FC(F)(F)c1nnc2ccc(NCn3nnc4ccccc43)nn12 22.6%
O=C(c1cnc2n(c1=O)CCS2)N(C1CCCCC1)C1CCCCC1 11.3%
CC(C)C(C)(C#N)NC(=O)CSc1nc2scc(-c3ccc(F)cc3)c2c(=O)n1Cc1ccccc1 (stereo unspecified) 11.3%
COc1cccc(F)c1C(C[N+](=O)[O-])c1c(N)n(C)c(=O)n(C)c1=O (stereo unspecified) 2.97%
N#CCOc1nc(N2CCCC2)nc(N2CCCC2)n1 1.35%
Cc1cc(OCC(=O)c2ccc(F)cc2)ccc1N1C(=O)CCC1=O -4.66%
O=C(/C=C/c1ccco1)Nc1ccccc1C(=O)O 27.5%
O=C(/C=C/c1ccco1)Nc1cccnc1Cl 5.61%
COc1ccccc1NS(=O)(=O)c1cccc(C(=O)N/N=C/c2ccccc2OCC(=O)O)c1 16.5%
CCN(CC)S(=O)(=O)c1cccc(C(=O)N/N=C/c2ccccc2OCC(=O)O)c1 13.9%
COc1ccc(S(=O)(=O)Nc2ccc3oc(C)c(C(=O)O)c3c2)cc1 6.21%
COCCOC(=O)c1c(C)oc2ccc(NS(=O)(=O)c3ccc(C(=O)O)cc3)cc12 32.9%
O=C(O)c1cc(S(=O)(=O)Nc2ccc3oc(=O)sc3c2)ccc1O 51.1%
COCCOC(=O)c1c(C)oc2ccc(NS(=O)(=O)c3ccc(C)cc3)cc12 2.98%
Cc1cc(C(=O)CN2C(=O)C(=O)N(Cc3ccccc3)C2=O)c(C)n1-c1ccc2c(c1)OCCO2 -11.2%
CC(C)c1nc(SCC(=O)Nc2c[nH]c(=O)[nH]c2=O)c2cnn(-c3ccccc3)c2n1 -6%
CC(=O)OCC(=O)Nc1ccccc1OC(F)F -2.65%
Cc1ccc(CNC(=O)C2CCCN(c3nc4ccsc4c(=O)s3)C2)cc1 (stereo unspecified) -6.15%
C#CCOCCOCCOCCNc1nc(N2CCN(C(=O)C([C@@H](C)CC)n3cc(C(N)CO)nn3)CC2)nc(N2CCN(C(=O)[C@H](CCC(=O)O)n3cc(C(N)CC(C)C)nn3)CC2)n1 (stereo partly specified) 2.95%
O=C(N=C1c2ccccc2CN1c1ccc(F)c(F)c1)c1cccnc1 3.87%
Cc1ccc(C(=O)Nc2c(C)cc(-c3ccc(Cl)cc3)oc2=O)cc1 2.9%
CC1(CCc2ccccc2)NC(=S)N(c2ccccc2)N1 (stereo unspecified) 10.2%
CCCCC(=O)NNC(=S)NC(=O)c1ccc(C)cc1 59.8%
CCCC(=O)Nc1ccc(C(=O)NNC(=O)c2cccc([N+](=O)[O-])c2)cc1 4.12%
CCCCC(=O)NNC(=S)NC(=O)c1ccc([N+](=O)[O-])cc1 44.2%
O=C(CNC(=S)NC(=O)c1cccc([N+](=O)[O-])c1)c1ccccc1 -0.71%
Cc1cccc(NC(=S)NNC(=O)c2cccc([N+](=O)[O-])c2)c1 3.9%
CCCCCC(=O)NNC(=S)NC(=O)c1ccccc1[N+](=O)[O-] 14.3%
CCCCCCCC(=O)NNC(=O)c1ccc([N+](=O)[O-])cc1 1.27%
CCCCC(=O)Nc1cccc(NC(=O)c2cccc([N+](=O)[O-])c2)c1 5.17%
O=C(CSc1nnc2sc3ccccc3n12)c1ccco1 -1.98%
O=C(CC1SC(=NCCc2ccccc2)N(/N=C/c2cccs2)C1=O)Nc1ccc(Cl)cc1 (stereo unspecified) -1.78%
c1ccc2c(-c3cc(C4CCNCC4)[nH]n3)cccc2c1 -3.07%
CCCc1cc(C(=O)NCc2ccco2)no1 -5.04%
COc1ccccc1CC(=O)NNC(=O)c1cccs1 -2.69%
O=C(CSc1nccc(=O)[nH]1)N1CCN(c2ccccc2)CC1 5.66%
CCOC(=O)COc1ccc(S(=O)(=O)Nc2ccc3c(c2)OCCO3)cc1 2.78%
Cc1cc(=O)[nH]c(SCC(=O)Nc2ccc(C(=O)O)cc2)n1 8.39%
COc1ccc(NC(=O)CSc2nc(C)cc(C(F)(F)F)n2)cc1 19%
Cc1ccc(NC(=O)CSc2nc(O)cc(=O)n2C)cc1 7.3%
COc1ccc2nc(NC(=O)CSc3nccc(C)n3)sc2c1 1.42%
Cn1c(SCC(=O)Nc2ccc(Br)cc2)nc(O)cc1=O 10.4%
COC(=O)c1ccc(NC(=O)CSc2nc(C)cc(=O)[nH]2)cc1 35.4%
Cc1cc(C)nc(NC(=O)CSc2nccc(C)n2)n1 5.87%
COc1ccc(NC(=O)CSc2nc(C)cc(C)n2)cc1 44%
Cc1cc(C)n(-c2nnc(C)n2N)n1 1.79%
COc1ccc(-c2ccn(-c3cccc(F)n3)n2)cc1 10.6%
O=C(N/N=C/c1ccc2c(c1)OCO2)C(=O)Nc1ccccc1 5.86%
CC(=O)c1ccccc1OCCn1nnc(-c2ccc(C)cc2)n1 12.1%
CCCOc1ccc(-c2c(C(=O)N/N=C/c3ccc(C)cc3)nnn2-c2nonc2N)cc1 -4.98%
CCOC(=O)C1=C(Nc2ccc(C)cc2)CC(C)(O)C(C(=O)OCC)C1c1ccccc1 (stereo unspecified) 0.02%
Cc1cc(C)nc(N2CCC(C(=O)Nc3nnc(C)s3)CC2)n1 1.03%
CC(C)(C)Nc1nc2cc([N+](=O)[O-])ccc2o1 2.86%
COc1ccc(NC(=O)CSc2c(C)n[nH]c2C)cc1 21.7%
Cc1nn(-c2nnc(C)c(=O)[nH]2)c(C)c1SCC(=O)Nc1ccc(C(C)C)cc1 63.3%
COc1ccc(NC(=O)CSc2ccc(C)cc2)cc1 -1.37%
CCN(CC)c1ccc(NC(=O)CSc2nnc3nc(C)cc(C)n23)cc1 45.5%
Cc1nn(-c2nnc(C)c(=O)[nH]2)c(C)c1SCC(=O)Nc1ccc(F)cc1 46.2%
Cc1cc(C)nc(SCC(=O)Nc2ccc(N3CCOCC3)cc2)n1 24.8%
COc1ccc(Cc2nn3c(-c4ccccc4OC)nnc3s2)cc1 18.6%
CC1=CC(C)(C)n2c(O)c(N=N)c3c(C)c(C)cc1c32 14.8%
Cc1c(C(=O)NCCSCc2ccccc2Cl)cccc1[N+](=O)[O-] 4.93%
CCOc1ccc(NC(=O)Nc2cc(-c3ccccc3)sc2C(=O)OC)cc1 -2.36%
Cc1cc(C)nc(SCC(=O)Nc2ncc3c(n2)CCCC3=O)n1 -1.93%
Cc1nn(C)cc1CN(C)C(=O)c1nn2c(c1Cl)NC(c1cccs1)CC2C(F)(F)F (stereo unspecified) 11.7%
CC(C)(C)C(=O)N1CCC(O)(CS(=O)(=O)Cc2ccccc2Cl)CC1 13.8%
Cc1ccc(-n2c(SCC(=O)N3CCCc4ccccc43)nnc2-c2cccnc2)c(C)c1 7.68%
Cc1ccc(-n2c(SCC(N)=O)nnc2-c2cccnc2)c(C)c1 1.98%
Cc1cccc(C)c1NC(=S)N1CCC(c2ccccc2)C1 (stereo unspecified) 2.96%
O=c1nc(-c2ccccc2)c2cc(Cl)ccc2[nH]1 3.02%
COc1ccc(/C=C2\CCCC3C2=NN(C(=O)c2scnc2C)C3c2ccc(OC)c(OC)c2)cc1OC (stereo unspecified) -6.36%
Nc1nc2ncc(C(=O)c3cc(F)ccc3O)cc2s1 12.6%
Cc1[nH]nc2ncc(C(=O)c3cc(F)ccc3O)cc12 9.66%
CS(=O)(=O)Nc1nnc(Cc2ccccc2)s1 9.67%
CCCn1c(NCc2cccc(OC)c2O)nc2ccccc21 -4.67%
COc1cc(/C=N/n2c(C)n[nH]c2=S)ccc1OCc1ccc(F)cc1 -2.61%
CC(C)(C)OC(=O)N1CCCC1C(=O)O (stereo unspecified) -3.69%
O=C(Cn1cnc2ccccc2c1=O)c1c[nH]c2ccccc12 11.6%
Cc1nc2cc(NC(=O)Nc3ccc(Br)cc3)ccc2o1 -1.6%
COc1ccc(NC(=O)Nc2ccc3nccnc3c2)cc1 37.8%
CCOc1ccc(NC(=O)c2ccc3nccnc3c2)cc1 -3.72%
CCc1ccc(NC(=O)Nc2cccs2)cc1 38.6%
CC(=O)Nc1ccc2oc(C)nc2c1 0.35%
Cc1ccc(NC(=O)Nc2cccs2)cc1 22.4%
CCn1c(=O)c(C(=O)NCc2cccnc2)c(O)c2ccccc21 2%
CS(=O)(=O)N1N=C(c2ccco2)CC1c1ccccc1Cl (stereo unspecified) 5.77%
CN(C(=O)CSc1nc(-c2ccccc2)c(-c2ccccc2)o1)C1CCS(=O)(=O)C1 (stereo unspecified) 5.76%
NC(=O)c1c(-c2ccc(Cl)cc2Cl)csc1NC(=O)Cc1ccccc1 6.81%
CC(=O)Nc1ccc(NC(=O)CSc2nnc(-c3ccccc3)n2Cc2ccc3c(c2)OCO3)cc1 5.97%
COC(=O)c1[nH]c2c(c1C)C(=O)CCC2 6.36%
CCN1C(=O)/C(=C2\C=Cc3cc(C)ccc3N2CC)OC1=S 1.65%
CCOc1cc(/C=C2\C(=O)N(CCC#N)N=C2C)ccc1OCC(N)=O 4.75%
CC1=NN(Cc2ccccc2)C(=O)/C1=C\c1ccc(N(C)C)cc1 3.83%
CC1=C(C(=O)OC(C)C)C(c2cn(-c3ccccc3)nc2-c2cccs2)NC(=O)N1 (stereo unspecified) 2.02%
